# Assay outcomes deposited in PubChem BioAssay by National Center for Advancing Translational Sciences (NCATS).
# D1 PAM: potentiators of human D1 dopamine receptor; P21728; HEK293 TREx D1 cells, calcium flux, dopamine EC20 potentiation; potentiation, % at 10 µM; 360,000 compounds, 0.036% hits; AID 504651; in the data active = potentiation above about 30%
# D1 antagonist: human D1 dopamine receptor antagonism. P21728. HEK293 TREx D1 cells, calcium flux, dopamine EC80; hits give low values. activity change, negative = inhibition, % at 10 µM. 360,000 compounds, 3.2% hits. AID 504652; in the data active = activity change below about -30%
#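 Kinetic fluorescence of a calcium dye serves as the read-out. D1-expressing Hek293 Trex cells, induced overnight at 30 C, are exposed to compound for 180 s before an EC80 dopamine addition, then read 180 s further.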
# TRHR ag: activates the human TRH receptor | TRHR cells, calcium flux fluo-8, FDSS agonist mode | activation, % at 2 µM | 360,000 compounds, 0.18% hits | AID 493084
# Target sequence (P34981 whole entry, looked up): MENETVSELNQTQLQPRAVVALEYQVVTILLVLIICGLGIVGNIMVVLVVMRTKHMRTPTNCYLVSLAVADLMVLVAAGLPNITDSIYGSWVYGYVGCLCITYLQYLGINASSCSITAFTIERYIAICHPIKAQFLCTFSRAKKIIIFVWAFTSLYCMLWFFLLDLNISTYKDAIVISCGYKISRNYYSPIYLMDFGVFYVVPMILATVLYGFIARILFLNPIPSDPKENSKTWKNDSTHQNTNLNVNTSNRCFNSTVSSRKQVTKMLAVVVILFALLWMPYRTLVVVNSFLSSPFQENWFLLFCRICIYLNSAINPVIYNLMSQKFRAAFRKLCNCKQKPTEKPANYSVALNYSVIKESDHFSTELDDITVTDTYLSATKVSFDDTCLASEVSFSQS
#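 TRHR-expressing cells loaded with fluo-8 calcium dye; 23 nL library compound pin-transferred, kinetic FDSS fluorescence (Ex 480/Em 530) recorded about 180 s for agonist-induced calcium release, before a 10 nM TRH EC20 addition for potentiator mode.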
# D1 ag: activates the human D1 dopamine receptor. HEK293 T-REx D1 cells, calcium flux, agonist mode. 360,000 compounds, 1% hits. P21728. AID 504660. activation, % at 2 µM
#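 Tetracycline-induced HEK293 TREx D1 cells, force-coupled to calcium signalling, were dye-loaded with a no-wash calcium kit. Compound was pin-added after a 10 s baseline. Fluorescence was read kinetically at 1 cycle/s for 180 s, with calcium rises flagged as agonism.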
# TRHR enhancer: allosteric enhancers of human TRH receptor; P34981; TRHR cells, fluo-8 calcium fluorescence, EC20 TRH enhancement; AID 493056; enhancement, % at 2 µM; 360,000 compounds, 0.66% hits; in the data active = enhancement above about 30%
#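 Enhancer read-out: after compound pinning and an initial kinetic agonist-mode read, an EC20 of TRH (10 nM final) was injected and fluo-8 calcium signal (Ex 480/Em 530) followed at 1 s/cycle for 100 cycles in TRHR-expressing cells.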
# A number is an active result; - = inactive; . = no result given; ! = not confirmed by another sample. Shown are actives, neighbours in structure and some others; about 4.7% of the full set was active somewhere. Cut-off read from the data, not from the text of the source, unless noted: active = activation above about 30%; inactive = the rest.
SMILES,D1 PAM,D1 antagonist,TRHR ag,D1 ag,TRHR enhancer
COc1ccc(C(=O)Oc2ccc(/C=N/NC(=O)Cc3ccc([N+](=O)[O-])cc3)cc2)cc1,-,-32.5,-,-,-
Cc1ccc(-c2csc(-c3cc4c([nH]c3=O)CC(c3ccccc3)CC4=O)n2)cc1 (stereo unspecified),-,-,-,-,-
CCc1c(C#N)sc(C(N)=O)c1CC,-,-58,-,-,-
c1ccc(Nc2ccnc(Nc3ccccc3)n2)cc1,-,-34,-,-,-
Cc1n[nH]c(C)c1CCN(C)C(=O)C1CCC(=O)N(CC2CCCCC2)C1 (stereo unspecified),-,-,-,-,-
COC(=O)COc1ccc2c(=O)c(-c3ccccc3)coc2c1,-,-42,-,-,-
CC(C(=O)Nc1ccc2c(c1)OCCO2)c1ccc([N+](=O)[O-])cc1 (stereo unspecified),-,-51,-,101,-
CC1Cc2cc(S(=O)(=O)NCCc3ccccc3)ccc2N1C(=O)C1CC1 (stereo unspecified),-,-,-,-,-
Cc1ccccc1Nc1sc(C(=O)c2ccccc2)c(N)c1S(C)(=O)=O,-,-,-,-,-
CCOC(=O)/C(C#N)=C/c1cc(C)n(-c2ccc(C)cc2)c1C,-,-75,-,-,-
CCCOc1ccc(CNC(=O)C2CCN(c3nc4ccccc4nc3C(F)(F)F)CC2)cc1,-,-,-,-,-
Cc1ccc(-c2cn3c(n2)sc2cc(C(=O)NC4CCCCCC4)ccc23)c(C)c1,-,-,-,-,-
N#C/C(=C/c1ccc(-c2ccc(S(N)(=O)=O)cc2)o1)C(=O)Nc1ccccc1,-,-,-,-,-
CC1CCCCN1S(=O)(=O)c1ccc(C(=O)N(CCCN(C)C)c2nc3ccc(Br)cc3s2)cc1 (stereo unspecified),-,-32,-,-,-
O=S(=O)(c1ccc2ccccc2c1)N1CCN=C1SCc1cccnc1,-,-33.5,-,-,-
Clc1ccc(OCc2nnc(SCc3nnc(-c4ccccc4)o3)o2)c(Cl)c1,-,-,-,35,-
CCc1ccccc1NC(=O)CN1C(=O)c2cccnc2Oc2ccc(Cl)cc21,-,-36,-,-,-
Cc1nc2ccccc2n1CCc1nc2c3ccccc3nc(SCC(=O)Nc3ccc(C(C)C)cc3)n2n1,-,-,-,-,-
Cc1cc2nc(-c3ccc(SCc4ccc(C#N)cc4)nc3)[nH]c2cc1C,-,-42.9,-,-,-
CCOc1ccc(N(CC(=O)Nc2ccc(C)c(C)c2)S(=O)(=O)c2c(C)noc2C)cc1,-,-,-,-,-
Cc1onc(-c2c(F)cccc2Cl)c1C(=O)Nc1c(C)n(C)n(-c2ccccc2)c1=O,-,-,-,-,-
CN(c1ccc(C(=O)Nc2cccnc2)cc1)S(=O)(=O)c1ccc(Cl)cc1,-,-41,-,-,-
C[C@@H](C(=O)NCc1ccccn1)[C@@H]1C[C@@]1(C)[C@@H](NC(=O)OCc1ccccc1)c1ccccc1,-,-31,-,-,-
O=C(CCNS(=O)(=O)c1ccc2c(c1)CCN2C(=O)C1CC1)N1CCN(c2cccc(C(F)(F)F)c2)CC1,-,-,-,-,-
COc1cc(C(=O)Nc2cccc(-n3cnnn3)c2)cc(OC)c1OC,-,-,-,-,-
SMILES,D1 PAM,D1 antagonist,TRHR ag,D1 ag,TRHR enhancer
COc1cc(/C=C2/C(=N)N3N=C(C(C)C)SC3=NC2=O)ccc1OS(=O)(=O)c1ccccc1,-,-30.7,-,-,-
NC(=S)Nc1cccc2cn[nH]c12,-,-,-,-,-
Cc1cc(Nc2cccc(F)c2)nc(-c2ccccc2O)n1,-,-,-,-,-
Cc1cccc(NCc2cccc3ccccc23)n1,-,-90.7,-,-,-
Cc1n[nH]c(C)c1N1C(=O)c2cccc3c(N4CCCCCC4)ccc(c23)C1=O,-,-,126,281,-
O=C(NCc1ccccc1Cl)C1CCCN(S(=O)(=O)c2cnc[nH]2)C1 (stereo unspecified),.,-44.2,-,-,-
C#CC[N+]1(CC#Cc2ccc(C#CC[N+]3(CC#C)CCOCC3)cc2)CCOCC1,-,-81,-,-,-
COc1ccc(COC(=O)Nc2cc3c(C(F)(F)F)nn(C)c3s2)cc1,-,-,-,-,30.4
COc1ccc(-c2oc3ncn4nc(-c5ccccc5Cl)nc4c3c2-c2ccc(OC)cc2)cc1,-,-,-,-,-
COc1cccc(-n2c(=O)c3c4c(sc3n(Cc3ccccc3C#N)c2=O)CCCC4)c1,-,-,-,-,-
Cc1ccc(NS(=O)(=O)c2ccc(-c3cnc(C4CC4)o3)cc2)cc1,-,-,-,-,-
CC(NC(=O)[C@H](C)NC(=O)N1CCn2c1nc1ccccc12)c1ccccc1 (stereo partly specified),-,-,-,-,-
COc1ccc(C(=O)N(C)CCCC2CCCC2)cc1OC1CCN(C(C)C)CC1,-,-47,-,-,-
CCCCCC(=O)N/N=C/c1cc(Br)c(O)c(OC)c1,-,-39,-,-,-
COC(=O)C1=NN(c2ccc(Cl)cc2)C2C(=O)N(c3ccccc3OC)C(=O)C12 (stereo unspecified),-,-,-,-,-
CC(NCc1ccc(OCc2ccc(Cl)cc2)cc1)C(O)c1ccccc1 (stereo unspecified),-,-,-,38,-
CCOc1cccc(NC(=O)C2CC(=O)N(C)C(=Nc3cccc(OC)c3)S2)c1 (stereo unspecified),-,-,-,-,-
COc1cccc(-c2ncc3ccccc3c2COC(=O)c2ccc(Br)cc2)c1,-,.,-,-,-
Oc1ccc(Cl)cc1Cc1cc(Cl)ccc1O,-,-,-,111.0,-
O=C(c1ccc(F)cc1F)N1CCC(c2nc(-c3ccc(S(=O)(=O)N4CCCC4)cc3)no2)CC1,-,-,-,-,-
CCN(CC)CCNC(=O)c1ccc(NC(=O)c2ccc(C(=O)c3ccccc3)cc2)cc1,-,-38,-,-,-
CC(C)(C)OC(=O)NCc1nnc(-c2nc3ccccc3[nH]2)o1,-,-,-,-,-
Cc1nnc(C)n1/N=C/c1c(O)ccc2ccccc12,-,-,-,-,-
COc1cccc(CNC(=O)c2cc3c(=O)oc4ccc(C)cc4c3s2)c1,-,-,-,-,-
CCOC(=O)c1sc(NC(=O)c2cc3nc(-c4ccccc4)cc(C(F)(F)F)n3n2)c(C(=O)OCC)c1C,-,-,-,-,-
SMILES,D1 PAM,D1 antagonist,TRHR ag,D1 ag,TRHR enhancer
Cc1cccc(OCCn2c(-c3ccc(Cl)cc3)nc3ccccc3c2=O)c1C,-,-,-,-,-
O=C(NCc1nc(-c2ccccc2)no1)Nc1ccc(F)cc1,-,-,-,-,40.3
Cc1sc2nc(SCC(=O)N3CCCCC3)[nH]c(=O)c2c1C,-,-,-,-,-
N#Cc1c(C(F)(F)F)cc(-c2cccs2)nc1SCC(=O)Nc1cccc(Br)c1,-,-,30.0,184.0,-
Cc1ccc(-c2nn3c(=O)cc(CN4CCN(C(=O)Nc5cc(Cl)ccc5C)CC4)nc3s2)cc1,-,-,-,-,-
CC(=O)c1c(C)[nH]c(C(=O)COC(=O)c2cccnc2Cl)c1C,-,-33.2,-,-,-
CCCCSc1nc(O)c(C2OC(=O)c3c2ccc(OC)c3OC)c(=O)n1-c1ccccc1 (stereo unspecified),-,-33.5,-,-,31.0
